Screening results from PubChem.
Sampled rows, rich in hits. Any-hit rate of the full collection: about 7.4%.
NPC1 prom act: NPC1 promoter activation. Huh7 NPC1 promoter luciferase reporter, 24 h. Potency, µM (top dose mostly 9.22 µM), inactives show at the highest dose activation, actives largely listed as activators. 320,000 compounds, 2.4% hits. AID 485313; also: % of control where 0% means no effect; nearly all actives have a fitted effect of over 60% in size
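Huh7 cells stably carrying NPC1 promoter–luciferase, plated in Opti-MEM with 10% FBS for 2 h, were exposed to compound in DMSO for 24 h at 37 °C; luciferase reagent was added for 10 min and luminescence read.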
SMN2 splice enh: increases expression of the SMN2 splice variant. HEK293 SMN2-luciferase splicing reporter, luminescence, 30-36 h. Potency, µM (titrated, usually from 46.1 µM), without a hit: at the highest dose activity change, positive = activation, hits mostly activators. 210,000 compounds, 2.8% hits. AID 1458; also: % of control where 0% means no effect; nearly all actives have a fitted effect of over 55% in size
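qHTS luciferase splicing reporter: luminescence rises when SMN2 exon 7 is included in transfected HEK293 cells. Compound exposure lasted 30-36 h at 37C, with 4.5 mM final sodium butyrate as control, followed by a ONE-Glo read.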
FLuc counter: inhibits or activates purified firefly luciferase, miR-21 counter-screen; 360,000 compounds, 6.9% hits; AID 588342; P08659; Potency, µM (doses to about 57.5 µM), inactives show top-dose activity change, negative = inhibition, hits mostly inhibitors; purified FLuc, Km substrates, luminescence inhibition;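 also: plate controls were vehicle for no effect and reference inhibitor for full effect; nearly all actives have a fitted effect of over 55% in size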
Target sequence (P08659 whole entry, looked up): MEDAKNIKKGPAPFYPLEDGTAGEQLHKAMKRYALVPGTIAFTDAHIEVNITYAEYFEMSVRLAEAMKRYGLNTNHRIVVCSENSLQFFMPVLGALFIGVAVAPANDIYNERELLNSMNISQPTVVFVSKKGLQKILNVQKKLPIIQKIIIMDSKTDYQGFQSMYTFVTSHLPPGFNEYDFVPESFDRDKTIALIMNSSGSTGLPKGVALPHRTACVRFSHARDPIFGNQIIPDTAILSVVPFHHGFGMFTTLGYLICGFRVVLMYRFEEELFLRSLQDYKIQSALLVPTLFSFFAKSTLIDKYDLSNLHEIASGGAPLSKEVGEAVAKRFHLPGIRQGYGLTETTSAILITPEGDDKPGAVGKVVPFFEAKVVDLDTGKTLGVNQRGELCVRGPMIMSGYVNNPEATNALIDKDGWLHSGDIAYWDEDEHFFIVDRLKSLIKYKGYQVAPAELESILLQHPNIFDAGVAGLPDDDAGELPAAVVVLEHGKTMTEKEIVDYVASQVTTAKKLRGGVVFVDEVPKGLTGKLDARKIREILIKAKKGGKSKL
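Purified P. pyralis luciferase (10nM final) with 10uM D-luciferin and 10uM ATP (Km levels) in 50mM Tris acetate pH 7.5, 10mM Mg acetate, 0.01% Tween-20, 0.05% BSA; qHTS 6-point titration, ~60 µM downward; luminescence read.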
Luc counter: counter-screen: inhibitors of Kinase-Glo firefly luciferase; Kinase-Glo luciferase, ATP luminescence, 8 min; 200,000 compounds, 0.28% hits; Potency, µM (top dose mostly 38.3 µM), without a hit: at the highest dose activity change, negative = inhibition, actives largely listed as inhibitors; Q27757; also: % is scaled to controls: 0 for no effect and ±100 for the full control effect; nearly all actives have a fitted effect of over 60% in size
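Inhibition of Kinase-Glo luciferase light generation was assessed at 10 uM ATP in pH 7.2 imidazole buffer, with luminescence measured after eight minutes at ambient temperature.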
Rab9 prom act: Rab9 promoter activation. Huh7 Rab9 promoter-luciferase reporter, luminescence, 24 h. Potency, µM (highest dose often 9.22 µM), for the others: at the highest dose activation, negative = inhibition, usual class: activators. 320,000 compounds, 2.8% hits; also: % of control where 0% means no effect; nearly all actives have a fitted effect of over 60% in size
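Cell-based reporter: Huh7 stable for Rab9 promoter-driven luciferase, plated in reduced-serum medium with 10% FBS at 1500 cells/well, compound-treated 24 h at 37 °C, luminescence read after 10 min reagent.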
ELG1 genotoxic: induces genotoxicity in HEK293T cells with luciferase-tagged ELG1. 330,000 compounds, 1.3% hits. Potency, µM (titrated, usually from 46 µM), for inactives: top-dose activity change, positive = activation, hits mostly activators. HEK293T ELG1-luciferase reporter, luminescence, 16 h; also: % of control where 0% means no effect; nearly all actives have a fitted effect of over 60% in size
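After overnight (16 hr) compound treatment at 37 °C, ELG1-luciferase HEK293T cells were lysed with ONE-Glo; luminescence quantified 30 min later at room temperature.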
Starred values were filed as active, the others as inactive; ? = inconclusive; · = no result given; [ ] = remark or other dose. Calls follow the shape of the dose curve; as a rule, active = well fitted curve in the direction sought with a large enough effect; inconclusive = small, poorly fitted or top-dose-only effect, or another doubt; inactive = no such curve, though single readings can be large; an effect the other way counts as inactive or inconclusive. Potency is read from the fitted curve at half-maximal effect.

SMILES | NPC1 prom act | SMN2 splice enh | FLuc counter | Luc counter | Rab9 prom act | ELG1 genotoxic
O=C(O)c1cc(-c2ccco2)nc2cc3ccccc3cc12 | 15.8% | · | 8.49µM* | · | 22.3% | 10.0%
CC1CCCN(C(=O)COC(=O)Cc2c(F)cccc2Cl)C1 (stereo not given) | ? | · | 16.9µM* | · | ? | ?
COc1ccc2sc(N(CCCN(C)C)C(=O)c3nc4ccccc4s3)nc2c1 | -0.4% | 9.6% | -11.1% | 3.5% | 12.5% | 4.2%
COc1ccc(-n2ccnc2CN2CCCC(CO)(Cc3cccc(OC)c3)C2)cc1 (stereo not given) | -2.8% | · | 23.9µM* | · | 1.5% | -8.7%
CCN(CC(=O)NCc1ccc(F)cc1)C(=O)c1ccc(COc2ccccc2)cc1 | ? | · | 16.9µM* | · | ? | -0.6%
COC(=O)CC1c2ccccc2C(Cc2ccc3c(c2)OCO3)=C(C)N1C(=O)OC (stereo not given) | · | 0.4% | · | 1.2% | · | ·
CCOC(=O)c1c(C)[nH]c(C)c1S(=O)(=O)N1CCC(C(=O)Nc2cc(Cl)ccc2OC)CC1 | · | · | -12.7% | · | · | ·
CC1CCc2c(sc(NC(=O)CSc3ncn[nH]3)c2C#N)C1 (stereo not given) | -42.7% | · | 10.7µM* | · | -32.7% | -7.8%
CCCCCn1nc(C)c(/C=N/NC(=O)c2ccoc2C)c1C | ? | 20µM* | 21.3µM* | -11.1% | ? | ?
Cc1ccccc1OCCCCn1nnc2sc3c(c2c1=O)CCC(C)C3 (stereo not given) | · | 8.2% | 5.3% | · | · | ·
CCC(=O)N1CCc2cc(Br)cc(S(=O)(=O)N3CCN(c4ccccc4OC)CC3)c21 | · | 2.1% | -2.8% | · | · | ·
CCCCn1c(-c2ccccc2)cnc1SCC(=O)NCCc1ccc(OC)c(OC)c1 | -2.3% | 28.2% | 16.9µM* | 0.4% | 2.0% | 3.9%
CCOC(=O)c1nn(-c2cc(C(=O)OC)cc(C(=O)OC)c2)cc1O | -2.2% | 1.7% | 2.0% | -2.7% | -3.2% | 3.5%
CC(=O)c1ccc(NC(=O)c2ccc(CNc3c(N4CCOCC4)c(=O)c3=O)cc2)cc1 | -1.9% | · | 12µM* | · | 1.2% | -2.0%
Oc1ccc(Nc2nc(-c3ccc(Cl)cc3)cs2)cc1 | · | 6.2% | · | 1.4% | · | ·
COc1ccccc1NC(=O)Nc1ccc(C(N)=O)cc1 | 18.2% | ? | ? | -5.5% | ? | 14.2%
COc1cccc(N2CCN(c3cnc4ccccc4n3)CC2)c1 | ? | 14.3% | 23.9µM* | -3.2% | 1.58µM* | 7.9%
COc1ccc(/C=N/NC(=O)c2cc(-c3ccccc3)nc3ccccc23)cc1O | 1.7% | · | 5.36µM* | · | 1.2% | -6.0%
O=C(CSc1nc2ccccc2c(=O)[nH]1)Nc1ccc(C(=O)O)cc1 | -8.8% | 10.3% | ? | -2.8% | -2.0% | 0.5%
Cc1cc(C)n2c(nc3ccccc32)c1C(=O)NCc1ccccc1 | 0.9% | -2.1% | -9.4% | -0.3% | 7.4% | -0.8%
O=C1c2ccccc2NC(c2ccccc2O)N1c1ccc(F)cc1 (stereo not given) | 3.98µM* | · | -13.8% | · | 3.98µM* | ?
O=C(Nc1nc(-c2cccs2)cs1)c1ccc(Cl)cc1 | 14.2% | 5.6% | 10.7µM* | -3.3% | 16.0% | ?
CC(=O)Nc1ccc2cc3ccc(NC(C)=O)cc3nc2c1 | ? | · | 10.7µM* | · | ? | ?
COc1ccc(CCNC(=O)CCOc2ccc(C)cc2)cc1OC | -7.8% | · | 5.4% | · | 0.4% | 2.7%
Cc1cc(NS(=O)(=O)c2ccc(NC(=O)/C=C/c3ccccc3)cc2)no1 | 2.3% | · | ? | · | -0.1% | 4.1%
SMILES | NPC1 prom act | SMN2 splice enh | FLuc counter | Luc counter | Rab9 prom act | ELG1 genotoxic
CNc1cc([N+](=O)[O-])ccc1OCc1ccccc1 | 16.1% | · | 19µM* | · | 16.0% | 8.6%
Cc1ccccc1-c1nc(SCC(=O)NCc2ccc(F)cc2)c2c(=O)n(C)c(=O)n(C)c2n1 | · | · | -3.5% | · | · | ·
O=[N+]([O-])c1cccc(-c2noc(-c3ccco3)n2)c1 | 3.55µM* | · | 9.53µM* | · | 2.51µM* | ?
Nc1nonc1-n1nnc(C(=O)N/N=C/c2ccc3c(c2)OCO3)c1-c1ccccc1 | -2.0% | · | ? | · | 0.1% | -7.5%
CCc1ccc(NCc2cc3ccc(OC)cc3n(CC(=O)Nc3ccc(C)c(Cl)c3)c2=O)cc1 | · | · | 3.9% | · | · | ·
CC(=O)Nc1ccc(/C=N/NC(=O)c2cc3cc(C)ccc3nc2C)cc1 | 11.2% | -22.3% | 6.01µM* | 9.4% | 17.0% | ?
O=C(CCS(=O)(=O)c1cccs1)Nc1ccc(C(=O)Nc2ccccc2F)cc1 | · | ? | -9.2% | · | · | ·
CSc1ccc(CNC(=O)C2CCN(c3nnc(-n4cccc4CNc4ccc(C)cc4)s3)CC2)cc1 | · | -47.2% | ? | · | · | ·
O=C(N/N=C/c1ccc(O)cc1)c1cc(-c2ccccc2)nc2ccccc12 | 0.4% | · | 5.36µM* | · | 6.1% | -0.5%
CCC(C)N(C(=O)COC(=O)CNC(=O)c1sc2ccccc2c1Cl)C1CCS(=O)(=O)C1 (stereo not given) | 5.6% | · | 21.3µM* | · | -1.6% | 11.3%
Cc1c(C(=O)Nc2ccc(C(=O)O)cc2)nnn1-c1ccccc1 | · | · | 0.269µM* | · | · | ·
O=C(Nc1ccc(Cl)cn1)c1ccc2nccnc2c1 | 1.58µM* | · | 12µM* | · | ? | ?
COC(=O)NC(CCc1ccccc1)C(C(=O)OC)C(=O)OC (stereo not given) | · | -2.4% | · | -6.1% | · | ·
Cc1ccc(C(=O)Nc2nnc(SCc3cc(=O)n4ccc(C)cc4n3)s2)cc1 | · | · | -13.3% | · | · | ·
CC(=O)Nc1ccc2nc(C)n(Cc3ccc(Cl)cc3)c(=O)c2c1 | ? | 12.6µM* | -29.0% | 0.4% | 24.9% | ?
COc1ccc(/C=C2\NC(=S)N(CC3CCCO3)C2=O)c(OC)c1 (stereo not given) | 2.9% | -18.2% | 15.1µM* | 6.0% | ? | -1.2%
COc1ccccc1C(=O)NNC(=O)c1cccc(Cl)c1 | 15.8% | · | -16.0% | -2.8% | 20.5% | 15.7%
Cc1csc2c(N3CCN(C(=S)Nc4ccc(F)cc4F)CC3)ncnc12 | -1.4% | · | 23.9µM* | · | -3.4% | 0.5%
Cc1c(/C=C/C(=O)c2ccc(O)cc2)cnn1C | ? | ? | 10.7µM* | -7.8% | ? | 20.6µM*
O=C(NN=C1CCCC1)c1cc(-c2ccc(F)cc2)nc2ccccc12 | -0.4% | 1.1% | -19.6% | -2.9% | -7.8% | 6.7%
Cc1ccc(NC(=S)c2ccncc2)c(C)c1 | -0.8% | · | -0.3% | · | -5.0% | -4.9%
C=CCn1c(-c2cc3cccc(OC)c3o2)n[nH]c1=S | -2.5% | -7.1% | ? | 0.6% | 4.8% | -0.2%
O=C(CNCc1ccc(Cl)cc1)Nc1ccc2c(c1)OCCO2 | 17.1% | 9.6% | -15.8% | 1.6% | 1.8% | -0.6%
CCc1cc2c(cc3c(=O)n(CC(=O)NCc4cc(Br)ccc4OC)ncn32)s1 | · | ? | 0.3% | · | · | ·
O=C(c1ccc2c(c1)OCCCO2)c1cccs1 | 1.12µM* | 12.6µM* | 6.75µM* | -5.6% | 2.24µM* | ?
Cc1ccc(-c2cc(C(=O)NCc3ccc4c(c3)OCO4)[nH]n2)c(O)c1C | -1.2% | -11.6% | 19µM* | 12.0% | -1.4% | -0.9%
